High-throughput results as filed in PubChem BioAssay.
Most compounds without a hit are left out; they make up all but 3.7% or so of the library.
BoNT-A LC inh2: BoNT A light chain protease inhibition; multiplex microsphere protease substrate cleavage, flow cytometry; inhibition, % at 10 µM; 360,000 compounds, 0.17% hits; AID 588499; also: plate controls were buffer without enzyme for full effect and enzyme alone for no effect
Anthrax LF prot: inhibitors of Bacillus anthracis lethal factor protease; P15917; multiplex microsphere protease cleavage assay, LF; inhibition, % at 10 µM; 360,000 compounds, 0.12% hits; AID 588501; also: plate controls were buffer without enzyme for full effect and enzyme alone for no effect
Bead autofluor: counter-screen for toxin protease inhibitors: compound fluorescence; fluorescence intensity (no concentration beside the values); AID 624483; 360,000 compounds, 3.1% hits; compound autofluorescence counterscreen, microsphere flow cytometry; stronger effect = higher value; in the data active = fluorescence intensity above about 16000; inconclusive = no clear call, values can overlap the other calls
BJeLR viability: kills HRASV12-expressing BJeLR cells; BJeLR (HRASV12) viability, CellTiter-Glo ATP luminescence, 48 h; inhibition, % (concentration not given with the values); 300,000 compounds, 0.17% hits; in the data active = inhibition above about 50%; inconclusive = no clear call, values can overlap the other calls
BoNT F protease: BoNT F light chain protease inhibition | Multiplex microsphere protease cleavage assay, flow cytometry | 360,000 compounds, 0.22% hits | AID 588497 | inhibition, % at 10 µM; in the data active = inhibition above about 35%, passing the limit was not always enough; inconclusive = no clear call, values can overlap the other calls; also: plate controls were buffer without enzyme for full effect and enzyme alone for no effect
Vc quorum ag: quorum light induction in luxS cqsA deficient V. cholerae | V. cholerae BH1578 lux reporter, luminescence, 6 h | activation, % at 18.7 µM | 350,000 compounds, 0.16% hits | AID 588436; in the data active = activation mostly above about 9.7%, no sharp cut-off; inconclusive = no clear call, values can overlap the other calls; inactive = mostly below about 3.7%
* marks the source's active call; other numbers are inactive results; i = inactive; u = inconclusive; x = no result shown; ! = not active in a repeat. Rule as the data show it, unless noted: active = inhibition above about 30%; inconclusive = no clear call, values can overlap the other calls; inactive = below that.

SMILES	BoNT-A LC inh2	Anthrax LF prot	Bead autofluor	BJeLR viability	BoNT F protease	Vc quorum ag
Cn1c(SCc2cccc(Cl)c2)nc(C(F)(F)F)cc1=O	2.1	-5.7	18749*	8.4	2.7	i
Cc1c(C(=O)O)oc2c1C(O)CC(C)(C)C2 (configuration not stated)	-1.0	-1.9	16667*!	0.5	-2.2	-2.0
COC(=O)C1=C(C)NC(C)=C(C(=O)OC)C1c1ccc(NC(C)=O)cc1	-0.1	1.1	10473	8.9	-0.8	8.3
Cc1sc2ncn(CC(=O)NCC(=O)N(C)C3CCCCC3)c(=O)c2c1C	1.9	-3.4	22154*	-22.7	1.7	-2.7
O=S(=O)(Nc1ccc(S(=O)(=O)Nc2nccs2)cc1)c1ccc2c(c1)OCCO2	-1.1	-2.1	16416*	-2.2	-4.9	-1.9
O=C1CCCCC(=O)N(c2ccccc2)c2ccccc21	0.9	1.2	16379*	2.2	0.7	-6.2
COc1cccc(CNC(=O)c2ccc(F)c(S(=O)(=O)N3CCCCC3)c2)c1	-0.4	5.7	3021	x	-1.9	i
COc1ccc(C)c2sc(N(CCCN(C)C)C(=O)c3ccc(S(=O)(=O)N4CCc5ccccc5C4)cc3)nc12	x	x	x	80.6*	x	i
COc1ccc(/C=N/OCc2nc3c4c(ncn3n2)Oc2ccc3ccccc3c2C4c2ccccc2)cc1 (configuration not stated)	1.2	-0.8	23152*	-4.0	0.4	-12.5
COc1ccc(S(=O)(=O)N2CCC(C(=O)N[C@@H](C)C(=O)NCc3cccnc3)CC2)cc1	0.0	-2.9	3469	x	1.2	0.0
O=C(O)C(c1ccccc1)C1CCCCC1O (configuration not stated)	-0.5	-1.7	3472	x	-1.1	i
Cc1ccc(S(=O)(=O)CC(O)CN2CCCC2=O)cc1 (configuration not stated)	0.4	3.9	9881	10.6	3.0	x
CCOc1ccc(Cl)cc1-c1cc(C(=O)NCc2cc(C(F)(F)F)cc(C(F)(F)F)c2)[nH]n1	-0.1	-4.2	3801	x	-0.3	-0.7
O=C(NCCN1CCOCC1)c1cccs1	-0.3	-0.6	2901	-9.0	-0.1	x
C=CCSc1ncccc1C(=O)NCCc1ccccc1	-2.1	-7.5	3101	2.1	-10.3	0.4
Clc1ccc2nc(SCc3nnc(-c4ccccc4)o3)[nH]c2c1	u	0.8	23021*	2.6	-3.6	i
CN1CCN(c2nc(-c3ccccn3)nc3ccccc23)CC1	-1.0	-0.9	23212*	16.4	-1.4	-0.6
COc1ccc(NC(=O)c2cc(C)nn2-c2ccccc2)cc1	-3.5	-9.1	3925	-0.9	-8.9	-0.6
O=C(Nc1c2c(nn1-c1ccccc1)CS(=O)(=O)C2)c1ccc(Br)o1	-0.2	-4.1	3938	x	-4.7	-0.4
Cc1cc(C(=O)NN)c2cc(Br)ccc2n1	-0.4	-6.3	4386	-6.1	-10.4	-6.7
CCCCOC(=O)C1=C(C)Nc2ncnn2C1c1ccc(OCC)c(OC)c1 (configuration not stated)	1.3	-5.0	19529*	0.7	0.5	-0.2
COc1ccc2cc(C(c3nnnn3Cc3ccc(F)cc3)N3CCCCCC3)c(=O)[nH]c2c1 (configuration not stated)	5.5	5.2	12405	2.4	6.0	i
C=CC(=O)N1c2ccccc2Sc2ccc(NC(=O)OCC)cc21	-0.3	-0.8	3047	12.4	0.3	i
CCCOC(=O)NC1CCS(=O)(=O)C1 (configuration not stated)	-0.1	-0.1	8280	-5.6	7.2	16.7*
O=C(CSCCc1ccccn1)Nc1ccc(Br)cn1	0.0	0.1	23013*	-7.4	-1.2	-2.2
SMILES	BoNT-A LC inh2	Anthrax LF prot	Bead autofluor	BJeLR viability	BoNT F protease	Vc quorum ag
CC(=O)c1cccc(NC(=O)N2CCc3ccccc3C2)c1	1.6	2.2	10438	9.5	-1.9	-0.3
O=C(Nn1cnnc1)c1cc2cc(Br)ccc2oc1=O	-0.7	-2.6	23909*	-4.2	-2.6	-0.3
Cc1ccc2sc(N(CCCN(C)C)C(=O)c3ccc(S(=O)(=O)N4CCc5ccccc5C4)cc3)nc2c1C	-1.4	1.5	4525	6.3	5.7	i
CCCCS/C(=C(/C#N)C(N)=O)c1cc2c([nH]1)CCCC2	u	-3.1	22456*	1.8	-0.5	i
O=C(Nc1ccc2c(c1)OCO2)C1(S(=O)(=O)c2ccc(Cl)cc2)CC1	-3.4	-3.4	24545*	8.3	-7.7	i
COCC(=O)Nc1nc2n(n1)C(c1ccccc1Cl)CC(c1ccc(OC)cc1)N2 (configuration not stated)	0.9	0.6	20336*	1.8	0.1	-0.2
Cc1ccccc1N(Cc1ccccc1F)S(C)(=O)=O	1.4	-0.3	23221*	5.8	-1.0	-0.1
OC[C@H]1O[C@@H](c2nc(-c3ccc4[nH]ccc4c3)no2)[C@H](O)[C@@H](O)[C@H]1O	0.3	4.5	3740	x	4.7	i
CCOc1cc2[nH]c(=S)n(C(C)C)c(=O)c2cc1OCC	-0.2	-4.7	21566*	-3.6	-2.9	-3.0
COc1ccc(CN(Cc2cc3cc(OC)c(OC)cc3[nH]c2=O)C(=O)NC2CCCCC2)cc1	-0.7	-4.7	22119*	x	-1.4	-0.2
CC1Cc2ccccc2N1Cc1nc2cc(Cl)ccc2c(=O)[nH]1 (configuration not stated)	0.2	-2.9	3046	0.6	-1.7	-6.2
Cc1ccc(NC(=O)c2ccc(OCc3c(C)noc3C)cc2)nc1	-40.1	-10.7	16600*	x	-67.6	1.2
Cc1ccc(NC(=O)Cn2cccc2)c(Br)c1	-0.9	-2.0	23334*	1.9	-2.3	-0.2
O=C1c2ccccc2S(=O)(=O)N1CC(O)COc1ccc(Cl)cc1 (configuration not stated)	1.2	-2.1	3635	-2.6	0.3	-0.1
CCN(C(=O)c1cc2ccccc2oc1=O)c1cccc(C)c1	-1.4	-2.2	20635*	6.2	-1.7	-0.1
Cc1ccc(N(C(C)C(=O)Nc2cccc(N(C)S(C)(=O)=O)c2)S(C)(=O)=O)cc1 (configuration not stated)	-2.2	-0.7	4666	1.3	-13.5	-0.4
CCN(CC)S(=O)(=O)c1cc(C(=O)Nc2cccnc2)ccc1Cl	0.2	-2.1	11204	5.7	-1.1	-0.4
CCCn1c2ccccc2c2nnc(SCC(=O)OC)nc21	4.7	-5.4	20508*	-2.4	6.3	-12.5
O=C(Nc1ccc([N+](=O)[O-])cc1)C(c1ccccc1)c1ccccc1	0.2	-4.4	3550	x	-1.6	-0.2
Cc1cc(C(=O)N2CCN(c3ccccc3)CC2)c(C)o1	-1.8	-1.1	17012*	4.9	-2.5	-0.2
C=CCN(CC=C)CC(=O)Nn1c(C)ccc1C	0.0	-4.5	3320	x	-2.5	-4.3
CCn1c(SC/C=C/c2ccccc2)nnc1-c1cccs1	-3.3	0.7	20863*	3.2	-4.9	-2.2
COc1ccc(Cl)cc1C1=NOC2(CCC2)C(=O)N1Cc1cccc(C#N)c1	-0.6	0.9	5890	x	-7.5	i
CCc1ccc(NCc2nc(-c3ccccc3)no2)cc1	-0.5	-1.2	10365	-2.5	3.0	-0.1
